Experimental data from PubChem BioAssay (NCI).
Compounds without any hit were thinned out: in the full panel of roughly 83,000, 20% have a hit.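 The test compound was applied at a single concentration to cells in 96-well plates for 48 hours, and percent growth was recorded.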 Values without a mark were called inactive. The source made the active and inactive calls.

tested on: OVCAR-8 ovarian; experiment: NCI-60 one-dose screen, 48 h (100 = growth as untreated, 0 = no growth, -100 = all killed); conditions: 10 µM unless noted
Experimental: Growth inhibition of the OVCAR-8 human tumor cell line is measured as a screen for anti-cancer activity. Cells are grown in 96 well plates and exposed to the test compound for 48 hours. Compounds are tested at a single concentration, which is 10^-5 M for most compounds. The reported endpoint is percent growth (GI% or GIPRCNT), where numbers from 0 - 100% represent growth inhibition, and numbers from -100% - 0 represent cell death. For example, a value of 40 represents 60% growth inhibition. A value of 0 means no net growth occurred over the course of the experiment. A value of -40 indicates 40% of cells at the beginning of the experiment died by the end of the experiment. A value of -100 means all cells are dead at the end of the experiment.
NCI-60 Human Tumor Cell Lines Screen was performed using the standard one-dose NCI protocol, which is described in more detail at https://dtp.cancer.gov/discovery_development/nci-60/default.htm.
Compounds with GIPRCNT values below 10 were considered active. Activity score was based on GIPRCNT using the following formula: […]
Score is 0 for GIPRCNT values of 100 or above, 50 for GIPRCNT values of 0, and 100 for GIPRCNT values of -100.

With `C=C1C(=O)O[C@H]2[C@H]1CC/C(COC(=O)NCc1cc3ccccc3[nH]1)=C\CC[C@@]1(C)O[C@@H]21` the growth was 6.1% (active).
`CN1CCN(c2ccc3nc(-c4[nH]ncc4Nc4ncnc5c4OCCCN5)[nH]c3c2)CC1` was tested, and the growth was 0.0729% (active).
In the case of `COC(=O)[C@]12CC[C@@H](C)[C@H](C)[C@@H]1C1=CC[C@@H]3[C@@]4(C)C[C@@H](OC(C)=O)[C@H](O)[C@@](C)(COC(C)=O)[C@@H]4[C@H](O)C[C@@]3(C)[C@]1(C)CC2`, the growth is reported as -53.7% (active).
In the case of `COc1cnc2c(c1)C(=O)c1c-2n(CCCNC2=NCCS2)c(=O)c2cc([N+](=O)[O-])ccc12`, the growth is reported as -6.2% (active).

Compared with `Cn1c(=O)c2c(ncn2CCC(=O)Nc2ccc(F)cc2)n(C)c1=O`, `COc1ccc(-c2nc(SCC(=O)Nc3ccc(C(C)=O)cc3)[nH]c(=O)c2C#N)cc1` is lower in growth: 108% for the first, 91% for the second.

First: C=C(C)[C@@H]1CC[C@]2(/C=N/Nc3ccncc3)CC[C@]3(C)[C@H](CC[C@@H]4[C@@]5(C)CCCNC(C)(C)[C@@H]5CC[C@]43C)[C@@H]12
Second: C=C(C)[C@@H]1CC[C@]2(C(=O)O)CC[C@]3(C)[C@H](CC[C@@H]4[C@@]5(C)C/C(=C/c6ccc(OC)cc6)C(=O)C(C)(C)[C@@H]5CC[C@]43C)[C@@H]12
The growth of the first is higher: 95.2% for the first, 23.2% for the second.

Compared with `O=C(CCCCCn1c2ccccc2c2c3c(c4c5ccccc5[nH]c4c21)C(=O)N(O)C3=O)N1CCOCC1`, `N#CCCCCCn1c2ccccc2c2c3[nH]c(=O)[nH]c(=O)c3c3c4ccccc4n(CCCCCC#N)c3c21` is lower in growth: 41.7% for the first, 27.4% for the second.

Going from `COc1cc2nc(Cl)nc(Nc3cccc(C(=O)/C=C/c4ccc(F)cc4)c3)c2cc1OC` to `COc1cc2ncnc(Nc3ccc(Oc4ccnc(C)c4)c(C)c3)c2cc1NC(=O)CC1CCSS1` (stereo not given), the growth falls from 67.3% to 25.4%.

First: COc1ccc(OCC(CO)N2CCN(c3ccccc3)CC2)cc1 (stereo not given)
Second: COc1ccc(NC(=O)c2ccoc2COc2ccccc2)cc1
The growth of the first is lower: 93.6% for the first, 100% for the second.

First: CC(C)(C)c1cc(-n2c(-c3ccc(Cl)cc3)nc3cc(C(=O)Nc4ccc(Cl)cc4)ccc32)n[nH]1
Second: Cn1cc(-c2csc(-c3cn(C(=O)OC(C)(C)C)c4ccc(Br)cc34)n2)c2cccnc21
The growth of the first is lower: 61.6% for the first, 70.7% for the second.

First: CCOC(=O)N1CCN(CCCCOc2ccc(C(C)(C)CC)cc2)CC1
Second: CC(C)=CCC/C(C)=C/CC/C(C)=C/CSC[C@H](NC(=O)CCCCCN1CCN(C)CC1)C(=O)NC1CCCCCC1
The growth of the first is higher: 103% for the first, 80.7% for the second.

Compared with `C=C(C)[C@@H]1CC[C@]2(C)[C@H](CC=C3[C@@H]4CC(C)(C)CC[C@]4(C=O)CC[C@]32C)[C@@]1(C)CCCN`, `C=C(C)[C@@H]1CC[C@]2(CN)CC[C@]3(C)[C@H](CC[C@@H]4[C@@](C)(CCCN)[C@H](C(=C)C)CC[C@]43C)[C@@H]12` is higher in growth: 77.8% for the first, 94.1% for the second.

Going from `COc1ccc2c(c1)c(-c1nc(-c3c[nH]c4ncccc34)cs1)cn2CCN` to `COc1cccc(-c2nn(-c3ccccc3)cc2-c2ccnc(NCCCNS(=O)(=O)c3ccc(Br)cc3)c2)c1`, the growth falls from 70.5% to 47.9%.

Compared with `Cc1cc(N(CCCNc2ccnc3cc(Cl)ccc23)Cc2ccco2)nc(Cl)n1`, `Cc1cc(Cl)nc(N(CCCNc2ccnc3cc(Cl)ccc23)Cc2ccco2)n1` is lower in growth: 41.2% for the first, 14.5% for the second.

First: COc1cc2[nH]c(C(=O)c3cc(OC)c(OC)c(OC)c3)c(N)c2cc1C#CC1CC1
Second: COc1ccccc1-n1cnc(N)c1C(=O)c1cc(OC)c(OC)c(OC)c1
The growth of the first is lower: 55.7% for the first, 61.8% for the second.

First: COc1cc(NC(C)CN(CC(C)C)C(C)C)c2ncccc2c1 (stereo not given)
Second: C/C(=N\NC(=O)C(C)SC(C)C(=O)N/N=C(\C)c1cccnc1)c1cccnc1 (stereo not given)
The growth of the first is lower: 90.1% for the first, 109% for the second.

First: O=[N+]([O-])c1ccc(/C=N\Nc2ccccc2)cc1
Second: O=C1NC(c2ccc(Cl)c(Cl)c2)=C/C1=C\c1ccccc1
The growth of the first is lower: 61.8% for the first, 74.4% for the second.

Going from `CC(C)(C)c1nc(-c2ccc(O)c(O)c2)cs1` to `CCN(CC)c1ccc(/C=C/c2cc(C)c3ccccc3n2)cc1`, the growth rises from 60.9% to 75.1%.

Compared with `N#CC1=C(N)Oc2ccc3ccccc3c2C1c1ccccc1Cl` (stereo not given), `Cc1ccnc2c(OCc3ccccc3)cccc12` is higher in growth: 61.8% for the first, 115% for the second.

Going from `NC(=O)[C@@H]1CC2CCC1C2` (stereo not given in full) to `C=C(C)[C@@H]1CC[C@]2(C(=O)OC)CC[C@]3(C)[C@H](CC[C@@H]4[C@@](C)(CC/C(N)=N/O)[C@H](C(=C)C)CC[C@]43C)[C@@H]12`, the growth falls from 108% to 102%.

Going from `Oc1cc(/C=C/c2nc(N3CCOCC3)c3cc(Cl)c(Cl)cc3n2)cc(O)c1O` to `CC1(n2nnnc2N2CCCN(c3ncccc3N)CC2)CCC1`, the growth falls from 107% to 102%.

In the case of `COc1cccc(-c2nn(-c3ccccc3)cc2-c2ccnc(NCCCNS(=O)(=O)c3cccc(F)c3)c2)c1`, the growth is reported as 12.1%.

Work on `N=C(N)N=Nc1ccc(O)cc1` yielded a growth of 36.7% [100 µM].
